Experimental findings from the supplement of paper PMC8007513 are described below.

Where a name gives a salt, the structure may show the parent alone. ± gives the standard error. Hit rate of the full screen: of about 1,300 compounds, about 130 (10%) showed an effect of 50% or more. This is one part of a sample in which strong results are shown more often than they occur.

This experiment has as its system Trichoderma virens ATCC 9645. Nature of the experiment: growth yield (OD600) with compound + IPBC relative to untreated control; higher = less growth inhibition. The note with it: compound concentration: 100 uM, IPBC concentration: 200 ng/ml. An outline of the steps:
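For each 96-well plate, 100 μl aliquots were prepared with Trichoderma virens ATCC 9645 spores suspended at 15,000 spores ml^−1 in potato dextrose broth. The spores had been harvested from potato dextrose agar plates after 7 days. Library compounds were present at 100 μM final, some wells also receiving a biocide at 200 ng ml^−1, and plates were grown at 30 °C with OD600 read on a BioTek EL800 at 40 h and 72 h. Reported growth, relative to the control lacking both agents, is the mean of duplicate screens.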

For `Clc1ccc2c(c1)CCc1cccnc1C2=C1CCNCC1` [Desloratadine] + CCCCNC(=O)OCC#CI [3-iodo-2-propynyl butylcarbamate (IPBC)], the growth yield is 56.2 ± 0.64% (40 h) and 89.7 ± 1.4% (72 h).

Turning to `CN1CCC(=C2c3ccccc3CCc3cccnc32)CC1` [Azatadine maleate] + CCCCNC(=O)OCC#CI [3-iodo-2-propynyl butylcarbamate (IPBC)], the growth yield was 99.6 ± 2.4% (40 h) and 97.43 ± 0.94% (72 h).

In the case of `CCOC(=O)N1CCC(=C2c3ccc(Cl)cc3CCc3cccnc32)CC1` [Loratadine] + CCCCNC(=O)OCC#CI [3-iodo-2-propynyl butylcarbamate (IPBC)], the growth yield (40 h) turned out to be 17.3 ± 4% and the growth yield (72 h) stood at 58.7 ± 2.5%.

As for `Nc1nc(=O)n([C@@H]2CS[C@H](CO)O2)cc1F` [(-)-Emtricitabine] + CCCCNC(=O)OCC#CI [3-iodo-2-propynyl butylcarbamate (IPBC)], the growth yield (40 h) was 81.33 ± 0.64% and the growth yield (72 h) is 87.5 ± 1.1%.

With `CC(=O)[C@@]1(O)CC[C@H]2[C@@H]3C[C@H](C)C4=CC(=O)C=C[C@]4(C)[C@@]3(F)[C@@H](O)C[C@@]21C` [Fluorometholone] + CCCCNC(=O)OCC#CI [3-iodo-2-propynyl butylcarbamate (IPBC)], the growth yield (40 h) was 91.3 ± 9.1% and the growth yield (72 h) came to 88.7 ± 5%.

For `CC(=O)NS(=O)(=O)c1ccc(N)cc1` [Sulfacetamide sodic hydrate] + CCCCNC(=O)OCC#CI [3-iodo-2-propynyl butylcarbamate (IPBC)], the growth yield by setting is: (40 h) 91.5 ± 1.3%; (72 h) 93.7 ± 0.94%.

Turning to `Cc1noc(NS(=O)(=O)c2ccc(N)cc2)c1C` [Sulfisoxazole] + CCCCNC(=O)OCC#CI [3-iodo-2-propynyl butylcarbamate (IPBC)], the growth yield (40 h) was 77.7 ± 2.7% and the growth yield (72 h) amounted to 91.1 ± 1.4%.

As for `Cc1cc(C)nc(NS(=O)(=O)c2ccc(N)cc2)n1` [Sulfamethazine sodium salt] + CCCCNC(=O)OCC#CI [3-iodo-2-propynyl butylcarbamate (IPBC)], the growth yield came to 100 ± 14% (40 h) and 98.5 ± 9.1% (72 h).

As to `Cc1cc(NS(=O)(=O)c2ccc(N)cc2)no1` [Sulfamethoxazole] + CCCCNC(=O)OCC#CI [3-iodo-2-propynyl butylcarbamate (IPBC)], the growth yield was determined as 45.6 ± 1.1% (40 h) and 80 ± 1.6% (72 h).

As for `CC1CS(=O)(=O)CCN1/N=C/c1ccc([N+](=O)[O-])o1` (stereo not given) [Nifurtimox] + CCCCNC(=O)OCC#CI [3-iodo-2-propynyl butylcarbamate (IPBC)], the growth yield (40 h) came to 91.5 ± 12% and the growth yield (72 h) came to 91.9 ± 6.9%.

`C[C@H](CS)C(=O)N1CCC[C@H]1C(=O)O` [Captopril] + CCCCNC(=O)OCC#CI [3-iodo-2-propynyl butylcarbamate (IPBC)]: the growth yield runs as follows: (40 h) 90.1 ± 1.1%; (72 h) 90.1 ± 1.1%.

For the compound `C1CCC(C(CC2CCCCN2)C2CCCCC2)CC1` (stereo not given) [Perhexiline maleate] + CCCCNC(=O)OCC#CI [3-iodo-2-propynyl butylcarbamate (IPBC)], the growth yield worked out at 40.981 ± 7.1e-15% (40 h) and 85.27 ± 0.32% (72 h).

As to `CN1C(C(=O)Nc2ccccn2)=C(O)c2sccc2S1(=O)=O` [Tenoxicam] + CCCCNC(=O)OCC#CI [3-iodo-2-propynyl butylcarbamate (IPBC)], the growth yield is, setting by setting: (40 h) 83.1 ± 2.1%; (72 h) 94.08 ± 0.1%.

Consider `CCCCC1(COC(=O)CCC(=O)O)C(=O)N(c2ccccc2)N(c2ccccc2)C1=O` [Suxibuzone] + CCCCNC(=O)OCC#CI [3-iodo-2-propynyl butylcarbamate (IPBC)], for which the growth yield came out at 89.4 ± 2.7% (40 h) and 92.71 ± 0.84% (72 h).

Consider `Cc1cccc(C)c1NC(=O)C1CCCCN1C` (stereo not given) [Mepivacaine hydrochloride] + CCCCNC(=O)OCC#CI [3-iodo-2-propynyl butylcarbamate (IPBC)], for which the growth yield by setting is: (40 h) 91.3 ± 3.3%; (72 h) 96.3 ± 4%.

For the compound `CCCCC[C@H](O)/C=C/[C@@H]1[C@@H](C/C=C\CCCC(=O)O)[C@@H](O)C[C@H]1O` [Dinoprost trometamol] + CCCCNC(=O)OCC#CI [3-iodo-2-propynyl butylcarbamate (IPBC)], the growth yield runs as follows: (40 h) 83.1 ± 1.1%; (72 h) 94.08 ± 0.52%.

Consider `CCOc1ccc2nc(S(N)(=O)=O)sc2c1` [Ethoxzolamide] + CCCCNC(=O)OCC#CI [3-iodo-2-propynyl butylcarbamate (IPBC)], for which the growth yield reads like this: (40 h) 90.2%; (72 h) 92.2 ± 3.9%.

On to `Nc1nc2ccc(OC(F)(F)F)cc2s1` [Riluzole hydrochloride] + CCCCNC(=O)OCC#CI [3-iodo-2-propynyl butylcarbamate (IPBC)], for which the growth yield was 27.3 ± 2.2% (40 h) and 49.3 ± 1.9% (72 h).

`CC(C(=O)O)c1ccc(N2Cc3ccccc3C2=O)cc1` (stereo not given) [Indoprofen] + CCCCNC(=O)OCC#CI [3-iodo-2-propynyl butylcarbamate (IPBC)]: the growth yield (40 h) amounted to 88.8 ± 11% and the growth yield (72 h) was 91.2 ± 7.3%.

Take `Cc1ccc(C(=O)c2ccc(CC(=O)O)n2C)cc1` [Tolmetin sodium salt dihydrate] + CCCCNC(=O)OCC#CI [3-iodo-2-propynyl butylcarbamate (IPBC)]: the growth yield worked out at 77.8 ± 4.8% (40 h) and 83.9 ± 2.3% (72 h).

As for `C[C@]12CC[C@H](O)C[C@H]1CC[C@@H]1[C@@H]2CC[C@]2(C)[C@@H](C3=CC(=O)OC3)CC[C@]12O` [Digitoxigenin] + CCCCNC(=O)OCC#CI [3-iodo-2-propynyl butylcarbamate (IPBC)], the growth yield is 79.58 ± 0.48% (40 h) and 87.36 ± 0.52% (72 h).

As for `NC(=O)NC1NC(=O)NC1=O` (stereo not given) [Allantoin] + CCCCNC(=O)OCC#CI [3-iodo-2-propynyl butylcarbamate (IPBC)], the growth yield is, setting by setting: (40 h) 83.71 ± 0.48%; (72 h) 89.2 ± 2.2%.

Turning to `CC(C)OC(=O)C(C)(C)Oc1ccc(C(=O)c2ccc(Cl)cc2)cc1` [Fenofibrate] + CCCCNC(=O)OCC#CI [3-iodo-2-propynyl butylcarbamate (IPBC)], the growth yield runs as follows: (40 h) 65.4 ± 1.3%; (72 h) 76.3 ± 1.9%.

With `O=c1[nH]cc(F)c(=O)[nH]1` [5-fluorouracil] + CCCCNC(=O)OCC#CI [3-iodo-2-propynyl butylcarbamate (IPBC)], the growth yield (40 h) amounted to 36.9% and the growth yield (72 h) was found to be 58.1 ± 1.3%.

In the case of `Nc1nc(=O)[nH]cc1F` [Flucytosine] + CCCCNC(=O)OCC#CI [3-iodo-2-propynyl butylcarbamate (IPBC)], the growth yield was determined as 88.5 ± 2.1% (40 h) and 90.4 ± 0.63% (72 h).

`CCN(CC)C(C)C(=O)c1ccccc1` (stereo not given) [Amfepramone hydrochloride] + CCCCNC(=O)OCC#CI [3-iodo-2-propynyl butylcarbamate (IPBC)]: the growth yield amounted to 102 ± 15% (40 h) and 102 ± 9.3% (72 h).

For `O=C1C(CC[S+]([O-])c2ccccc2)C(=O)N(c2ccccc2)N1c1ccccc1` (stereo not given) [Sulfinpyrazone] + CCCCNC(=O)OCC#CI [3-iodo-2-propynyl butylcarbamate (IPBC)], the growth yield runs as follows: (40 h) 106 ± 9.2%; (72 h) 105 ± 2.4%.

`Cc1ccc(/C(=C\CN2CCCC2)c2ccccn2)cc1` [Triprolidine hydrochloride] + CCCCNC(=O)OCC#CI [3-iodo-2-propynyl butylcarbamate (IPBC)]: the growth yield runs as follows: (40 h) 96.1 ± 6.5%; (72 h) 100 ± 1.6%.

On to `CN1CCC(=C2c3ccccc3Sc3ccccc32)CC1` [Pimethixene maleate] + CCCCNC(=O)OCC#CI [3-iodo-2-propynyl butylcarbamate (IPBC)], for which the growth yield runs as follows: (40 h) 56.1 ± 1.4%; (72 h) 88 ± 2%.

Consider `CSc1ccc2c(c1)C(N1CCN(C)CC1)Cc1ccccc1S2` (stereo not given) [Methiothepin maleate] + CCCCNC(=O)OCC#CI [3-iodo-2-propynyl butylcarbamate (IPBC)], for which the growth yield is, setting by setting: (40 h) 2.06 ± 0.16%; (72 h) 1.78 ± 0.1%.

With `CN1CCN2c3ccccc3Cc3ccccc3C2C1` (stereo not given) [Mianserine hydrochloride] + CCCCNC(=O)OCC#CI [3-iodo-2-propynyl butylcarbamate (IPBC)], the growth yield is, setting by setting: (40 h) 82.6 ± 1.3%; (72 h) 94.1 ± 1.8%.

Regarding `CC1(C)O[C@@H]2[C@@H](CO[C@@]3(COS(N)(=O)=O)OC(C)(C)O[C@@H]23)O1` [Topiramate] + CCCCNC(=O)OCC#CI [3-iodo-2-propynyl butylcarbamate (IPBC)], the growth yield was 89 ± 5.1% (40 h) and 93.1 ± 5.9% (72 h).

With `CC(C)(Oc1ccc(C2CC2(Cl)Cl)cc1)C(=O)O` (stereo not given) [Ciprofibrate] + CCCCNC(=O)OCC#CI [3-iodo-2-propynyl butylcarbamate (IPBC)], the growth yield runs as follows: (40 h) 78.9 ± 3.6%; (72 h) 82.2 ± 1.7%.

Consider `O=c1[nH]c(=O)n([C@H]2C[C@H](O)[C@@H](CO)O2)cc1F` [Floxuridine] + CCCCNC(=O)OCC#CI [3-iodo-2-propynyl butylcarbamate (IPBC)], for which the growth yield (40 h) is 4.45% and the growth yield (72 h) is 19.1 ± 2.3%.

As for `O=c1[nH]c(=O)n([C@H]2C[C@H](O)[C@@H](CO)O2)cc1C(F)(F)F` [Trifluridine] + CCCCNC(=O)OCC#CI [3-iodo-2-propynyl butylcarbamate (IPBC)], the growth yield came to 90.4 ± 6.2% (40 h) and 92.7 ± 4% (72 h).

On to `O=c1[nH]c(=O)n([C@H]2C[C@H](O)[C@@H](CO)O2)cc1I` [Idoxuridine] + CCCCNC(=O)OCC#CI [3-iodo-2-propynyl butylcarbamate (IPBC)], for which the growth yield (40 h) came to 87.8 ± 2.1% and the growth yield (72 h) was determined as 89.04 ± 0.52%.

With `O=C(NCCNCC(O)COc1ccc(O)cc1)N1CCOCC1` (stereo not given) [Xamoterol hemifumarate] + CCCCNC(=O)OCC#CI [3-iodo-2-propynyl butylcarbamate (IPBC)], the growth yield by setting is: (40 h) 92.4 ± 1.6%; (72 h) 94.39 ± 0.63%.

`COc1cccc2c1C(=O)c1c(O)c3c(c(O)c1C2=O)C[C@@](O)(C(C)=O)C[C@@H]3O[C@H]1C[C@H](N)[C@H](O)[C@H](C)O1` [Daunorubicin hydrochloride] + CCCCNC(=O)OCC#CI [3-iodo-2-propynyl butylcarbamate (IPBC)]: the growth yield reads like this: (40 h) 9.21 ± 1.6%; (72 h) 44.7 ± 1.3%.

On to `COc1cccc2c1C(=O)c1c(O)c3c(c(O)c1C2=O)C[C@@](O)(C(=O)CO)C[C@@H]3O[C@H]1C[C@H](N)[C@H](O)[C@H](C)O1` [Doxorubicin hydrochloride] + CCCCNC(=O)OCC#CI [3-iodo-2-propynyl butylcarbamate (IPBC)], for which the growth yield (40 h) came out at 8.1 ± 1.1% and the growth yield (72 h) came out at 34.8 ± 20%.

Take `COc1cccc2c1C(=O)c1c(O)c3c(c(O)c1C2=O)C[C@@](O)(C(=O)CO)C[C@@H]3O[C@H]1C[C@H](N)[C@@H](O)[C@H](C)O1` [Epirubicin hydrochloride] + CCCCNC(=O)OCC#CI [3-iodo-2-propynyl butylcarbamate (IPBC)]: the growth yield worked out at 42.7 ± 0.48% (40 h) and 95.33 ± 0.32% (72 h).
